This is an account of results in PubChem BioAssay.

Structures are written as SMILES. Values joined by “and” are separate entries in the source; they are usually repeats but may differ in a detail not shown here. Equal entries are not always repeated. Active and inactive are the calls of the source.
Further: test concentration not given here.

The first experiment can be described thus: JC-1 mitochondrial signal, unstimulated adipocytes – cell-based, JC-1 fluorescence, 3T3-L1 adipocytes, 24 h, 100 nL compound, profiling panel (AID 1168). The settings on record: JC-1 mitochondrial fluorescence, higher = more signal, called active from +8 up or from −8 down.
With `C=C(C)C(=O)OC[C@@H]1CN2[C@@H](CC[C@@H](C)[C@@H]2c2ccc(Br)cc2)C(=O)O1`, the z-score is 0.945 (inactive).

For the molecule `COC(=O)C1=C2N(Cc3ccccc3)C(C)=C(C(=O)OC)[C@@H](c3ccccc3)N2C(=O)[C@](O)(C(=O)OC)C1`, the z-score is -0.0488 (inactive) and -0.394 (inactive). As to `C=C[C@@H](C)[C@@H](O)c1ccc(OCCO)cc1`, the z-score is -0.82 (inactive) and -0.165 (inactive).

Take `C=CCN(Cc1ccccc1)C(=O)C1N(C(C)(C)CO)C(=O)C2C(C(=O)O)C3C=CC21O3` (centres undefined): the z-score was 0.0762 (inactive) and -0.264 (inactive). Regarding `C=CCN(C(=O)C1N(C(C)(C)CO)C(=O)C2C(C(=O)O)C3C=CC21O3)c1ccc(OC)cc1` (centres undefined), the z-score was 0.688 (inactive) and 0.702 (inactive).

On to `COC(=O)c1c2oc(c1C(=O)OC)C(=O)N[C@@H](Cc1ccccc1)Cn1cc(nn1)C1(CCCCC1)NC(=O)N[C@H](CO)CC2`, for which the z-score was 0.354 (inactive) and -0.852 (inactive). With `C=C[C@H](C)[C@H](O)c1ccc(O)c2ccccc12`, the z-score was -0.193 (inactive) and 1.11 (inactive). Same read-out and setting: the same measure for `CCOC(=O)C[C@H]1[C@H](OC(=O)c2ccccc2-c2ccccc2)[C@@H](NC(=O)Cc2ccc(OC)cc2)c2cc(OCCCO)ccc2N1C(=O)c1ccc2ccccc2n1`: 0.611 (inactive) and 0.669 (inactive).

As to `CC(C)OC(=O)C=C1C[C@@H](c2ccccc2)O[C@@H](c2ccccc2)O1`, the z-score is 0.383 (inactive) and 1.71 (inactive).

Turning to `COC(=O)C1=C(C)N(Cc2ccccc2)C2=C(C(=O)c3ccccc3)[C@H](c3ccccc3)[C@@](O)(C(=O)OC)C(=O)N2[C@@H]1c1ccccc1`, the z-score was -0.393 (inactive) and -1.16 (inactive).

Consider `COC(=O)[C@@]1(Cc2ccc(F)cc2)[C@H]2c3cc(C(=O)N4CCCC4)n(Cc4c(CO)[nH]cc(C)c4=O)c3C[C@H]2CN1C(=O)c1ccccc1`, for which the z-score was -0.217 (inactive) and -1.18 (inactive). Same read-out and setting: the same measure for `C[N+](C)(C)CCCCCCNC(=O)[C@H]1C[C@H]2C(=O)N[C@@H](CCCC[N+](C)(C)C)C(=O)N2[C@H]1c1ccc(O)cc1`: 0.913 (inactive) and 0.345 (inactive); for `CC(CO)N1C(=O)[C@@H]2C3C(=O)OCCC=C[C@H]3OC23C=CCN(CCN2CCOCC2)C(=O)[C@@H]13` (some centres undefined): -0.189 (inactive) and -0.818 (inactive); for `CCCC[C@@H]1CN2[C@H](c3ccc(Br)cc3)[C@@H](C)CC[C@H]2C(=O)O1`: -0.299 (inactive) and -0.848 (inactive). Consider `CO[C@H]1COC(=O)CC=C[C@H](C)[C@H](OC)COC(=O)[C@@H](C)COC(=O)CC=C[C@@H]1C`, for which the z-score is -0.317 (inactive) and 0.125 (inactive).

The next experiment is described as follows: JC-1 mitochondrial signal, unstimulated myeloma cells – cell-based, JC-1 fluorescence, RPMI8226, 24 h, 100 nL compound, profiling panel (AID 1169). The settings on record: JC-1 mitochondrial potential fluorescence, higher = more signal.
Turning to `CO[C@H]1COC(=O)CC=C[C@@H](C)COC(=O)[C@H](CCSC)NC(=O)CC=C[C@@H]1C`, the z-score is -0.688 and 0.358. On to `C=CCN(CCCCC)C(=O)C1N(C(C)(C)CO)C(=O)C2C(C(=O)O)C3C=CC21O3` (centres undefined), for which the z-score is 0.776 and 0.876. On the same count and under the same terms, the value for `C=CCN1C(=O)[C@]2(O[C@H](CCn3cc(CCO)nn3)[C@@H]([Si](C)(C)c3ccc(OC)cc3)[C@@H]2C)c2cc(N3C(=O)c4cccc5cccc3c45)ccc21` was -0.877 and -0.786; that for `CCC[C@@H]1C[C@@]1(CCC)[C@@H](NC(=O)c1ccc(-c2ccccc2)cc1)c1cccc(Cl)c1` was -0.256 and 0.137. Turning to `C[C@@H]1CC[C@H]2C(=O)O[C@H](CN=[N+]=[N-])CN2[C@H]1c1ccc(Br)cc1`, the z-score was -0.867 and 0.0245. For the molecule `C[C@@H]1CN2[C@@H](CC[C@@H](C)[C@@H]2c2ccc(Br)cc2)C(=O)O1`, the z-score is 0.05 and 0.203. As to `COc1ccc(O[C@H]2C=C[C@@H](c3ccccc3)O[C@@H]2COC(=O)CCC(C)=NO[C@H](C)c2cn([C@H](CO)Cc3ccccc3)nn2)cc1`, the z-score is 0.0444 and -0.196. `CON(C)C(=O)c1nnc2c3ccccc3n(S(=O)(=O)c3ccc(C)cc3)c2n1`: the z-score was 0.218 and 0.4. The molecule `COc1ccc(COC(=O)NN=C2C[C@@H](O)[C@@H](O)[C@@H]3[C@@H]4C(=O)N(C(C)(C)C)C(=O)[C@@H]4CC[C@H]23)cc1` gave a z-score of 0.704. As to `COC(=O)C1=C(C)N(Cc2ccccc2)[C@]23O[C@](C(=O)OC)(C(=O)N2[C@@H]1c1ccccc1)[C@@H](C(=O)OC)[C@H]3C(=O)OC`, the z-score is -0.866 and 0.532. Regarding `C[C@@H]1CC[C@H]2C(=O)NC[C@@H](O)CN2[C@H]1c1ccc(Br)cc1`, the z-score was -0.606 and 0.0684. `C#CCCCON=C1C[C@@H](O)[C@@H](O)[C@@H]2[C@@H]3C(=O)N(C4CCCCC4)C(=O)[C@@H]3CC[C@H]12` gave a z-score of 0.515. The molecule `C[C@@H]1CC[C@@H](C(=O)O)N[C@H]1c1ccc(-c2ccco2)cc1` returned a z-score of -0.636.

As for `C=CCN(C(=O)C1N(C(C)(C)CO)C(=O)C2C(C(=O)O)C3C=CC21O3)C(C)(C)C` (centres undefined), the z-score was 0.669 and -0.287. Turning to `C=CCN(C(=O)C(c1cccs1)N(C(=O)/C=C\C(=O)O)c1ccc(CCO)cc1)C(C)(C)C` (centres undefined), the z-score is 0.185 and 0.0345. On to `Cc1ccc(S(=O)(=O)N[C@H]2COC(=O)[C@@H](Cc3ccccc3)NC(=O)[C@@H](C)COC(=O)CC=C[C@@H]2C)cc1`, for which the z-score is -0.259 and 0.107. Take `CC(C)[Si]1(C(C)C)OCc2cc(CCCc3cc4c(c(CCc5ccccc5)n3)[Si](C(C)C)(C(C)C)OC4)nc(CCc3ccccc3)c21`: the z-score is -0.152 and 1.02. `O=c1n(-c2ccccc2)c(=O)n2n1CC[C@@H]1C(=NOC[C@@H](O)COCc3ccco3)[C@H]3O[C@H]3[C@@H](O)[C@@H]12`: the z-score is -0.135 and 0.0289.

As for `O=C1C[C@]2(c3ccc([N+](=O)[O-])cc3)C(=O)N(Cc3ccccc3)c3cc(CO)ccc3[C@H]2N1C1CCCCC1`, the z-score was -0.469 and -0.544. Regarding `CCOC(=O)[C@H](CC(C)C)NC(=O)CCC1CC(OC(=O)NCc2cccc3ccccc23)CC2(CCCC(COC(=O)NCc3ccccc3)O2)O1` (some centres undefined), the z-score came to 0.0897. As to `CCOC(=O)c1ccc(NC(=O)O[C@H]2[C@H](OC(=O)Nc3ccccc3)[C@H](OC(=O)Nc3ccccc3)[C@@H](OC)O[C@@H]2CO)cc1`, the z-score was -0.396 and -0.968.

For `CC[C@@H]1C(Sc2ccccc2)C(C(=O)O)[C@H](c2ccc(C)cc2)N1S(=O)(=O)c1ccc(C)cc1` (some centres undefined), the z-score is 0.296 and -0.369. On to `CCCC[C@@H]1CN2[C@@H](CC[C@@H](C)[C@@H]2c2ccc(Br)cc2)C(=O)O1`, for which the z-score was 0.266 and -0.0989. As for `C=CCN(CCCCC)C(=O)C(c1cccs1)N(C(=O)/C=C\C(=O)O)c1ccc(CCO)cc1` (centres undefined), the z-score is 1.26 and -0.556. Still for that read-out and setting: the same measure for `C=C(C)C(=O)OC[C@@H]1CN2[C@@H](CC[C@@H](C)[C@@H]2c2ccc(Br)cc2)C(=O)O1`: -0.28; for `COC(=O)C1=C2N(Cc3ccccc3)C(C)=C(C(=O)OC)[C@@H](c3ccccc3)N2C(=O)[C@](O)(C(=O)OC)C1`: -0.848 and 0.573.

Consider `C=C[C@@H](C)[C@@H](O)c1ccc(OCCO)cc1`, for which the z-score is -0.0815 and 0.346. For `C=CCN(Cc1ccccc1)C(=O)C1N(C(C)(C)CO)C(=O)C2C(C(=O)O)C3C=CC21O3` (centres undefined), the z-score is 0.248 and 0.652. Regarding `C=CCN(C(=O)C1N(C(C)(C)CO)C(=O)C2C(C(=O)O)C3C=CC21O3)c1ccc(OC)cc1` (centres undefined), the z-score is 0.9 and -0.286. With `COC(=O)c1c2oc(c1C(=O)OC)C(=O)N[C@@H](Cc1ccccc1)Cn1cc(nn1)C1(CCCCC1)NC(=O)N[C@H](CO)CC2`, the z-score was -0.0874 and -0.0745. The same measure, in the same setting: the same measure for `C=C[C@H](C)[C@H](O)c1ccc(O)c2ccccc12`: -1.01 and 0.71.

For `CCOC(=O)C[C@H]1[C@H](OC(=O)c2ccccc2-c2ccccc2)[C@@H](NC(=O)Cc2ccc(OC)cc2)c2cc(OCCCO)ccc2N1C(=O)c1ccc2ccccc2n1`, the z-score was 0.257 and -0.354. `CC(C)OC(=O)C=C1C[C@@H](c2ccccc2)O[C@@H](c2ccccc2)O1`: the z-score was -0.374 and -0.422. In the case of `COC(=O)C1=C(C)N(Cc2ccccc2)C2=C(C(=O)c3ccccc3)[C@H](c3ccccc3)[C@@](O)(C(=O)OC)C(=O)N2[C@@H]1c1ccccc1`, the z-score is -0.639 and -0.349. On to `COC(=O)[C@@]1(Cc2ccc(F)cc2)[C@H]2c3cc(C(=O)N4CCCC4)n(Cc4c(CO)[nH]cc(C)c4=O)c3C[C@H]2CN1C(=O)c1ccccc1`, for which the z-score is -0.409 and 0.893. Turning to `C[N+](C)(C)CCCCCCNC(=O)[C@H]1C[C@H]2C(=O)N[C@@H](CCCC[N+](C)(C)C)C(=O)N2[C@H]1c1ccc(O)cc1`, the z-score was -0.169 and 0.432. As for `CC(CO)N1C(=O)[C@@H]2C3C(=O)OCCC=C[C@H]3OC23C=CCN(CCN2CCOCC2)C(=O)[C@@H]13` (some centres undefined), the z-score is -0.00565 and 0.13. As to `CCCC[C@@H]1CN2[C@H](c3ccc(Br)cc3)[C@@H](C)CC[C@H]2C(=O)O1`, the z-score was -0.187 and -0.361.

For `CO[C@H]1COC(=O)CC=C[C@H](C)[C@H](OC)COC(=O)[C@@H](C)COC(=O)CC=C[C@@H]1C`, the z-score was -0.429 and 0.0879.
